# Data taken from PubChem BioAssay (EPA / NIEHS).
# Results filed as inconclusive are left out. Calls of active or inactive are those of the source. Rule for the calls, unless noted: active = hit-call score of the fitted dose curve at least 0.9, where 1 is the maximum; inactive = score below 0.9.
# Tests used:
# [1] = CCTE_Shafer_MEA_acute_firing_rate_mean: CCTE's Neural Acute Assay for Mean Firing Rate, Shafer Lab (AID 2284009);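 note: analyzed for loss of signal so actives lower firing rate relative to DMSO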
# Outline: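 Spontaneous spiking of primary rat cortical networks, DIV 13/15, 37 C. Compound 0.03-40 uM, n ≥3 wells; 40 min baseline vs 40 min treated. Endpoint fitted in loss-of-signal direction against DMSO.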
# [2] = CCTE_Harrill_HTTr_Viability_MCF7: CCTE's 6-hour Cell Viability Assessment for the High-Throughput Transcriptomics (HTTr) Platform, in MCF-7 cells cultured in DMEM + 10% fetal bovine serum, Harrill Lab (AID 2284010)
# Outline: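 Propidium iodide exclusion, imaged by high-content analysis, gauged viability after a six-hour exposure across eight concentrations. Cells were MCF-7 grown in DMEM with 10% fetal bovine serum; fits run in both directions against DMSO.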
# [3] = CCTE_Harrill_HTTr_Apoptosis_MCF7: CCTE's 6-hour Apoptosis Assessment for the High-Throughput Transcriptomics (HTTr) Platform, in MCF-7 cells cultured in DMEM + 10% fetal bovine serum, Harrill Lab (AID 2284011)
# Outline: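 Read-out: CellEvent Caspase 3/7 Green signal by high content imaging, gain-of-signal indicating apoptosis. MCF-7 cells, DMEM + 10% FBS, eight-point dilution series, 6 h exposure. Curves fitted bidirectionally relative to DMSO negative control.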
# [4] = CCTE_Harrill_HTTr_CellCount_MCF7: CCTE's Cell Proliferation Assessment for the High-Throughput Transcriptomics (HTTr) Platform, Harrill Lab (AID 2284012; active = hit-call score of the fitted dose curve at least 0.9, where 1 is the maximum;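 note: cells exposed to compound for six hours; intended direction is loss of nuclei count meaning fewer cells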)
# Outline: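 Cell count from high-content imaging of Hoechst-labeled nuclei serves as viability/growth readout. Chemicals were applied to MCF-7 cells in eight concentrations for six hours, with fitting in both directions relative to DMSO.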
# [5] = CCTE_Shafer_MEA_acute_per_burst_spike_number_mean: CCTE's Neural Acute Assay for Average Number of Spikes Per Burst, Shafer Lab (AID 2284015);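 note: hits are decreases in mean spikes per burst versus baseline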
# Outline: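 We recorded spontaneous network firing of rat cortical neurons for 40 min before and 40 min during exposure to compound at 0.03-40 uM, at 37 C. Spikes were detected adaptively at 8x rms noise, and the change in average spikes per burst was fitted against DMSO.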
# [6] = CCTE_Shafer_MEA_acute_interburst_interval_mean: CCTE's Neural Acute Assay for Mean Interburst Interval, Shafer Lab (AID 2284016);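 note: percent change of mean interburst interval versus each well's own pre-dose baseline; curves fitted for decrease in interburst interval relative to DMSO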
# Outline: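 MEA recording of spontaneous network bursting in primary rat cortical cultures; mean interburst interval was compared before and after a 40-min compound exposure (0.03-40 uM) and expressed as percent change, relative to DMSO.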
# [7] = CCTE_Shafer_MEA_acute_burst_percentage_mean: CCTE's Neural Acute Assay for Percentage of Spikes in a Burst, Shafer Lab (AID 2284017);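 for AC50: curve fitted for loss of signal so potency reflects decreased burst percentage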
# Outline: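 Compounds were tested at 0.03-40 uM on primary rat cortical neuron networks grown over microelectrodes, with at least three wells per compound. Spontaneous firing was recorded for 40 min before and 40 min after dosing, and the change in burst percentage was computed per well.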
# [8] = CCTE_Shafer_MEA_acute_per_network_burst_spike_number_mean: CCTE's Neural Acute Assay for Average Number of Spikes in a Network Burst, Shafer Lab (AID 2284019);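 for AC50: curve fitted for loss of signal so actives reduce spikes per network burst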
# Outline: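 Acute exposure of rat primary cortical networks (DIV 13/15) on MEAs; adaptive spike detection at 8x rms noise, 37 C. Percent change in spikes per network burst after 40 min with compound (0.03-40 uM), negative direction vs DMSO.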
# [9] = CCTE_Shafer_MEA_acute_per_network_burst_spike_number_std: CCTE's Neural Acute Assay for Standard Deviation of Number of Spikes in a Network Burst, Shafer Lab (AID 2284020);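 note: fitted for decrease in spike-number SD versus DMSO so actives lower it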
# Outline: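 Acute MEA exposure, rat cortical neurons, 0.03-40 uM. Per-well % change versus own baseline; DMSO as negative control.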
# [10] = CCTE_Shafer_MEA_acute_network_burst_percentage: CCTE's Neural Acute Assay for Percentage of Network Bursts, Shafer Lab (AID 2284022);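 note: curves fitted for loss so actives lower network burst percentage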
# Outline: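 Rat cortical cultures, DIV 13/15; 20 min equilibration, 40 min baseline, compound 0.03-40 uM, 40 min recording, 37 C. Spikes: 300-5000 Hz band-pass, threshold 8x rms noise. Readout: % change in network-burst spike fraction; loss direction vs DMSO.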
# [11] = CCTE_Shafer_MEA_acute_cross_correlation_area: CCTE's Neural Acute Assay for Area of Cross Correlation, Shafer Lab (AID 2284024);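 note: rat primary cortical neuron networks on 48-well MEA at DIV 13 or 15 with 40 min exposure; area under pooled inter-electrode spike cross-correlation near zero lag as percent change from own baseline; curves fitted for loss of cross-correlation area so actives lower synchrony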
# Outline: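 Rat cortical cultures, DIV 13/15, MEA; spikes detected at 8x rms noise (300-5000 Hz band-pass). Compound 0.03-40 uM, ≥3 wells each. Readout: % change in pooled inter-electrode cross-correlation area vs own baseline; DMSO negative control.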
# [12] = CCTE_Shafer_MEA_acute_cross_correlation_HWHM: CCTE's Neural Acute Assay for Cross Correlation at Half Width at Half Maximum, Shafer Lab (AID 2284026);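 note: percent change per well from pre-dose baseline in spike cross-correlogram half width; hits are a decrease in cross-correlogram half width relative to DMSO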
# Outline: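 Read-out: half width at half maximum of action-potential cross-correlogram, percent change versus pre-treatment baseline, fitted in loss direction against DMSO. Rat cortical cultures, DIV 13 or 15, dosed 0.03-40 uM, 40-min recordings at 37 C.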
# [13] = CCTE_Shafer_MEA_acute_synchrony_index: CCTE's Neural Acute Assay for Synchrony, Shafer Lab (AID 2284027);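 note: network synchrony index of spontaneous spiking in primary rat cortical neurons on MEAs; fitted for loss of signal so actives lower synchrony relative to DMSO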
# Outline: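 The synchrony index is taken as percent change per well between a 40 min baseline and a 40 min recording with compound (0.03–40 uM), at 37C. Rat cortical cultures on multiwell MEAs at DIV 13 or 15, spike threshold 8× rms noise.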
# [14] = biological target: Estrogen receptor (Homo sapiens) (UniProt P03372); test: CCTE_Deisenroth_AIME_384WELL_LUC_Active: CCTE's 384-well Estrogen Receptor Transactivation Assay with AIME metabolic competence (ERTA luciferase; metabolism positive), Deisenroth Lab (AID 2284030; active = hit-call score of the fitted dose curve at least 0.9, where 1 is the maximum)
# Sequence of Estrogen receptor (Homo sapiens) (P03372 whole entry, looked up): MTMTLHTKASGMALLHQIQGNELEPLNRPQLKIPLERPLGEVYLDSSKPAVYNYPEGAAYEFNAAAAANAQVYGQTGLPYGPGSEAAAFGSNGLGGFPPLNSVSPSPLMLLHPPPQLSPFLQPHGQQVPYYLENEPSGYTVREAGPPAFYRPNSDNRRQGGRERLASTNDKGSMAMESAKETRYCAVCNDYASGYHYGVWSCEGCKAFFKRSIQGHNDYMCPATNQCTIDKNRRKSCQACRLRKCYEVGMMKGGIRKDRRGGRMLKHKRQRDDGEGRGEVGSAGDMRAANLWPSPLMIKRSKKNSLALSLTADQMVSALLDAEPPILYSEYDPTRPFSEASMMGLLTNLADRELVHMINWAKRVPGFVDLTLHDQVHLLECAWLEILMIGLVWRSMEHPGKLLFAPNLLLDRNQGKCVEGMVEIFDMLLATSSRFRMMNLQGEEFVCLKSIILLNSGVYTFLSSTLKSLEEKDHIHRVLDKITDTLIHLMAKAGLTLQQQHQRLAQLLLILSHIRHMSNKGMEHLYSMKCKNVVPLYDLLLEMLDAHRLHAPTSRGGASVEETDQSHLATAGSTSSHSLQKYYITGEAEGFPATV
# Outline: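 Readout: bioluminescent luciferase induction in VM7Luc4E2 cells 24 hour after receiving medium from a 2 h rat hepatic S9 (induced, alginate microsphere) metabolism step. Concentrations 0.002 - 200 uM; activity scaled to 17beta-estradiol positive control.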
# [15] = CCTE_Deisenroth_AIME_384WELL_CTox_Active: Cytotoxicity Assessment (CTOX) in CCTE's 384-well Estrogen Receptor Transactivation Assay with AIME metabolic competence (metabolism positive), Deisenroth Lab (AID 2284037; active = hit-call score of the fitted dose curve at least 0.9, where 1 is the maximum;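 note: chemicals first conditioned 2 h by alginate-bound induced rat liver S9 before cells; activity means signal loss indicating cell death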)
# Outline: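 VM7Luc4E2 breast cells received medium pre-incubated 2 h with chemical over alginate microspheres holding induced male Sprague Dawley rat liver S9; viability read 24 h later by protease-substrate fluorescence. Loss of signal, bidirectional fit, 0.002–200 uM.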
# [16] = CCTE_Shafer_MEA_dev_firing_rate_mean: CCTE's Neural Network Formation Assay for Mean Firing Rate, Shafer Lab (AID 2284031);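 note: AUC of well mean spike rate recorded on DIV 5 7 9 and 12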
# Outline: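 Spike frequency (spikes/recording length, averaged over active electrodes) was recorded on days 5, 7, 9 and 12 and collapsed to AUC; rat cortical cultures received compound continuously over 12 days of network development.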
smiles,measurement,setting,value
Clc1cc(Cl)c(Cl)cc1Cl,outcome,[1],inactive
same,outcome,[2],inactive
same,outcome,[3],inactive
same,outcome,[4],inactive
same,outcome,[5],inactive
same,outcome,[6],inactive
same,outcome,[7],inactive
same,outcome,[8],inactive
same,outcome,[9],inactive
same,outcome,[10],inactive
same,outcome,[11],inactive
same,outcome,[12],inactive
same,outcome,[13],inactive
same,outcome,[14],inactive
O=C(O)CCCCC(=O)O,outcome,[1],inactive
same,outcome,[2],inactive
same,outcome,[3],inactive
same,outcome,[4],inactive
same,outcome,[5],inactive
same,outcome,[6],inactive
same,outcome,[7],inactive
same,outcome,[8],inactive
same,outcome,[9],inactive
same,outcome,[10],inactive
same,outcome,[11],inactive
same,outcome,[12],inactive
same,outcome,[13],inactive
NCC1(Cc2noc(=O)[nH]2)CCCCC1,outcome,[1],inactive
same,outcome,[2],inactive
same,outcome,[3],inactive
same,outcome,[4],inactive
same,outcome,[5],inactive
same,outcome,[6],inactive
same,outcome,[7],inactive
same,outcome,[8],inactive
same,outcome,[9],inactive
same,outcome,[10],inactive
same,outcome,[11],inactive
same,outcome,[12],inactive
same,outcome,[13],inactive
CCCCCCCCCCO,outcome,[1],inactive
same,outcome,[2],inactive
same,outcome,[3],inactive
same,outcome,[4],inactive
same,outcome,[5],inactive
same,outcome,[6],inactive
same,AC50,[7],10.3 µM (active)
same,outcome,[8],inactive
same,outcome,[9],inactive
same,outcome,[10],inactive
same,outcome,[11],inactive
same,AC50,[12],20 µM (active)
same,AC50,[13],20 µM (active)
same,outcome,[14],inactive
same,outcome,[15],inactive
CCCc1cc(=O)[nH]c(=S)[nH]1,outcome,[1],inactive
same,outcome,[2],inactive
same,outcome,[3],inactive
same,outcome,[4],inactive
same,outcome,[5],inactive
same,outcome,[6],inactive
same,outcome,[7],inactive
same,outcome,[8],inactive
same,outcome,[9],inactive
same,outcome,[10],inactive
same,outcome,[11],inactive
same,outcome,[12],inactive
same,outcome,[13],inactive
same,outcome,[14],inactive
same,outcome,[16],inactive
same,outcome,[15],inactive
CC(=O)C(C)=CC1C(C)=CCCC1(C)C (stereo unspecified),outcome,[1],inactive
same,outcome,[2],inactive
same,outcome,[3],inactive
same,outcome,[5],inactive
same,outcome,[6],inactive
same,AC50,[7],20 µM (active)
same,outcome,[8],inactive
same,outcome,[9],inactive
same,outcome,[10],inactive
same,outcome,[11],inactive
same,outcome,[12],inactive
same,AC50,[13],20 µM (active)
COc1ccc(S(=O)(=O)N2C(=O)[C@@](c3ccccc3OC)(N3C[C@H](O)C[C@H]3C(=O)N(C)C)c3cc(Cl)ccc32)c(OC)c1,AC50,[1],31.8 µM (active)
same,outcome,[2],inactive
same,outcome,[3],inactive
same,outcome,[5],inactive
same,outcome,[6],inactive
same,outcome,[7],inactive
same,outcome,[8],inactive
same,outcome,[9],inactive
same,outcome,[10],inactive
same,outcome,[11],inactive
same,outcome,[12],inactive
same,outcome,[13],inactive
CN1CCCC1=O,outcome,[1],inactive
same,outcome,[2],inactive
same,outcome,[3],inactive
same,outcome,[4],inactive
same,outcome,[5],inactive
same,outcome,[6],inactive
same,outcome,[7],inactive
same,outcome,[8],inactive
same,outcome,[9],inactive
same,outcome,[10],inactive
same,outcome,[11],inactive
same,outcome,[12],inactive
same,outcome,[13],inactive
same,outcome,[14],inactive
same,outcome,[15],inactive
CCOC(=O)C(C)(C)Oc1ccc(Cl)cc1,outcome,[1],inactive
same,outcome,[2],inactive
same,outcome,[3],inactive
same,outcome,[5],inactive
same,outcome,[6],inactive
same,outcome,[7],inactive
same,outcome,[8],inactive
same,outcome,[9],inactive
same,outcome,[10],inactive
same,outcome,[11],inactive
same,outcome,[12],inactive
same,outcome,[13],inactive
COc1ccc2c(c1)c(CC(=O)O)c(C)n2C(=O)c1ccc(Cl)cc1,outcome,[1],inactive
same,outcome,[2],inactive
same,outcome,[3],inactive
same,outcome,[4],inactive
same,outcome,[5],inactive
same,outcome,[6],inactive
same,outcome,[7],inactive
same,outcome,[8],inactive
same,outcome,[9],inactive
same,outcome,[10],inactive
same,outcome,[11],inactive
same,outcome,[12],inactive
same,outcome,[13],inactive
Nc1ccccc1N,outcome,[1],inactive
same,outcome,[2],inactive
same,outcome,[3],inactive
same,outcome,[4],inactive
same,outcome,[5],inactive
same,outcome,[6],inactive
same,outcome,[7],inactive
same,outcome,[8],inactive
same,outcome,[9],inactive
same,outcome,[10],inactive
same,outcome,[11],inactive
same,outcome,[12],inactive
same,outcome,[13],inactive
CNCc1cc(F)ccc1Oc1ccc(Cl)c(Cl)c1,AC50,[1],2.55 µM (active)
same,outcome,[2],inactive
same,outcome,[3],inactive
same,outcome,[4],inactive
same,AC50,[5],31.5 µM (active)
same,outcome,[6],inactive
same,outcome,[7],inactive
same,AC50,[8],32.6 µM (active)
same,AC50,[9],31.7 µM (active)
same,outcome,[10],inactive
same,outcome,[11],inactive
same,outcome,[12],inactive
same,outcome,[13],inactive
same,outcome,[14],inactive
same,outcome,[15],inactive
CCCCCCCCCCCCCCCCCC(=O)O,outcome,[1],inactive
same,outcome,[2],inactive
same,outcome,[3],inactive
same,outcome,[5],inactive
same,outcome,[6],inactive
same,outcome,[7],inactive
same,outcome,[8],inactive
same,outcome,[9],inactive
same,outcome,[10],inactive
same,outcome,[11],inactive
same,outcome,[12],inactive
same,outcome,[13],inactive
same,outcome,[14],inactive
same,outcome,[15],inactive
C=CCOC(=O)c1ccccc1C(=O)OCC=C,outcome,[1],inactive
same,outcome,[2],inactive
same,outcome,[3],inactive
same,outcome,[4],inactive
same,outcome,[5],inactive
same,outcome,[6],inactive
same,AC50,[7],20 µM (active)
same,outcome,[8],inactive
same,outcome,[9],inactive
same,outcome,[10],inactive
same,outcome,[11],inactive
same,outcome,[12],inactive
same,outcome,[13],inactive
Cc1ccc(C)c(O)c1C,outcome,[1],inactive
same,outcome,[2],inactive
same,outcome,[3],inactive
same,outcome,[4],inactive
same,outcome,[5],inactive
same,outcome,[6],inactive
same,AC50,[7],32.4 µM (active)
same,outcome,[8],inactive
same,outcome,[9],inactive
same,outcome,[10],inactive
same,outcome,[11],inactive
same,AC50,[12],33.9 µM (active)
same,AC50,[13],31.6 µM (active)
same,outcome,[14],inactive
same,outcome,[15],inactive
CC(C)(C)c1cc(O)c(C(C)(C)C)cc1O,AC50,[1],25.9 µM (active)
same,outcome,[2],inactive
same,outcome,[3],inactive
same,outcome,[5],inactive
same,AC50,[6],31.4 µM (active)
same,outcome,[7],inactive
same,AC50,[8],4.33 µM (active)
same,AC50,[9],30.7 µM (active)
same,outcome,[10],inactive
same,AC50,[12],31.7 µM (active)
same,outcome,[13],inactive
C=CCc1ccc(O)c(OC)c1,outcome,[1],inactive
same,outcome,[2],inactive
same,outcome,[3],inactive
same,outcome,[4],inactive
same,outcome,[5],inactive
same,outcome,[6],inactive
same,outcome,[7],inactive
same,outcome,[8],inactive
same,outcome,[9],inactive
same,AC50,[10],31.1 µM (active)
same,outcome,[11],inactive
same,outcome,[12],inactive
same,AC50,[13],20 µM (active)
same,outcome,[14],inactive
same,outcome,[16],inactive
same,outcome,[15],inactive
CC(=O)Oc1ccccc1C(=O)O,outcome,[1],inactive
same,outcome,[2],inactive
same,outcome,[3],inactive
same,outcome,[5],inactive
same,outcome,[6],inactive
same,outcome,[7],inactive
same,outcome,[8],inactive
same,outcome,[9],inactive
same,outcome,[10],inactive
same,outcome,[11],inactive
same,outcome,[12],inactive
same,outcome,[13],inactive
same,outcome,[14],inactive
same,outcome,[16],inactive
